From PubChem BioAssay (NCI)
This is part of a sample that, as a whole, favours compounds with a hit. Of some 83,000 tested, about 20% had one in any assay.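 A percent growth of 40 corresponds to 60% growth inhibition; 0 means no net growth; -100 means all cells died. Active threshold: below 10.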 Values without a mark were called inactive. Active and inactive are the calls of the source.

How the values were obtained:
Experiment in all cases: NCI-60 one-dose screen, 48 h (100 = growth as untreated, 0 = no growth, -100 = all killed)
Settings in all cases: 10 µM unless noted
DU-145 prostate = system: DU-145 prostate
K-562 leukemia = system: K-562 leukemia
MALME-3M melanoma = system: MALME-3M melanoma
MDA-MB-231 breast = system: MDA-MB-231 breast
RXF 393 renal = system: RXF 393 renal
SF-268 CNS = system: SF-268 CNS
SF-295 CNS = system: SF-295 CNS
SF-539 CNS = system: SF-539 CNS
UACC-257 melanoma = system: UACC-257 melanoma
M14 melanoma = system: M14 melanoma
HCT-15 colon = system: HCT-15 colon
HT29 colon = system: HT29 colon
SNB-75 CNS = system: SNB-75 CNS
SNB-19 CNS = system: SNB-19 CNS
U251 CNS = system: U251 CNS
PC-3 prostate = system: PC-3 prostate
SK-MEL-5 melanoma = system: SK-MEL-5 melanoma
UACC-62 melanoma = system: UACC-62 melanoma
LOX IMVI melanoma = system: LOX IMVI melanoma
SK-MEL-28 melanoma = system: SK-MEL-28 melanoma

| Structure (SMILES) | growth (DU-145 prostate) | growth (K-562 leukemia) | growth (MALME-3M melanoma) | growth (MDA-MB-231 breast) | growth (RXF 393 renal) | growth (SF-268 CNS) | growth (SF-295 CNS) | growth (SF-539 CNS) | growth (UACC-257 melanoma) | growth (M14 melanoma) | growth (HCT-15 colon) | growth (HT29 colon) | growth (SNB-75 CNS) | growth (SNB-19 CNS) | growth (U251 CNS) | growth (PC-3 prostate) | growth (SK-MEL-5 melanoma) | growth (UACC-62 melanoma) | growth (LOX IMVI melanoma) | growth (SK-MEL-28 melanoma) |
| --- | --- | --- | --- | --- | --- | --- | --- | --- | --- | --- | --- | --- | --- | --- | --- | --- | --- | --- | --- | --- |
| Cc1cc(Br)c(C)cc1Br | 102% | 89.8% | 121% | 111% | 106% | 100% | 89.2% | 103% | 94.4% | 100% | 101% | 94.2% | 100% | 108% | 98.9% | 95.8% | 96.9% | 102% | 97.6% | 103% |
| O=C(Nc1ccccc1)P(=O)(O)c1ccccc1 | 108% | 95.7% | 123% | 100% | 105% | 98.5% | 122% | 90.2% | 96.5% | 103% | 99.5% | 114% | 78.8% | 103% | 94.6% | 95.5% | 102% | 94.1% | 96% | 102% |
| O=C(C(=O)c1cc(Br)ccc1O)c1cc(Br)ccc1O | 67.7% | 42.8% | 31.2% | 64.8% | 65.7% | 38.1% | 67.9% | 53.2% | 43.1% | 66.9% | 54% | 93.7% | 59.8% | 37.9% | 43.6% | 46.5% | 14.7% | 11.7% | 39.1% | 51.1% |
| C[C@@H]1CN(c2nc3c(cc2F)c(=O)c(C(=O)O)cn3C(C)(C)C)C[C@H](C)N1 | 114% | 90.8% | 91.3% | 88.4% | -17.3% (active) | 114% | 96.5% | 107% | 91.2% | 98.8% | 106% | 95.8% | 114% | 106% | 103% | 89.1% | 92.4% | 90% | 90.5% | 122% |
| COc1cc(C2CC(c3ccc(C)cc3)=NN2C=O)ccc1OCCN(C)C (stereo not given) | 105% | 83% | 83.1% | 97.2% | 79.8% | 89.8% | 97.4% | 89.5% | 92.9% | 96.8% | 76% | 84.2% | 62.2% | 92.5% | 92.2% | 79% | 90.2% | 100% | 89.8% | 107% |
| COC(=O)[C@H](Cc1cn(C)cn1)NC(=O)[C@H](C)NC(=O)Nc1cc(C(F)(F)F)cc(C(F)(F)F)c1 | -80.3% [100 µM] (active) | -26.6% [100 µM] (active) | -81.3% [100 µM] (active) | -76.4% [100 µM] (active) | -83.1% [100 µM] (active) | -77% [100 µM] (active) | -82.2% [100 µM] (active) | -95.1% [100 µM] (active) | -92.9% [100 µM] (active) | -85.2% [100 µM] (active) | 37.7% [100 µM] | -67.5% [100 µM] (active) | -78.3% [100 µM] (active) | -82.5% [100 µM] (active) | -93.8% [100 µM] (active) | -83.7% [100 µM] (active) | -95.4% [100 µM] (active) | -93% [100 µM] (active) | -81% [100 µM] (active) | -94.4% [100 µM] (active) |
| Cc1ccc(C(=O)Cc2ccccc2)c(O)c1 | 101% | 98.8% | 115% | 103% | 115% | 97.6% | 107% | 102% | 108% | 110% | 102% | 110% | 97.8% | 95.4% | 98.9% | 99.8% | 108% | 90.4% | 98% | 117% |
| COc1ccc(C(=O)/C=C/c2cccc(Nc3ccnc4cc(Cl)ccc34)c2)cc1 | 37% | 21% | 44% | 13.7% | 41.7% | 39% | 30.6% | 28.4% | 37.8% | 23.2% | 30.6% | 1.05% (active) | -1.22% (active) | 51.3% | 8.83% (active) | 33.7% | 7.89% (active) | 27.8% | 6.49% (active) | 44.6% |
| CCCCCN1C(=O)CCC1=O | 101% | 114% | 90.3% | 109% | 122% | 93.3% | 101% | 102% | 99.4% | 107% | 106% | 102% | 98.6% | 101% | 99% | 95.1% | 102% | 99.3% | 102% | 110% |
| CCN(CC)c1ccc(N=C2C=CC(=O)C=C2NC(C)=O)cc1 | 111% | 77.9% | 142% | 81.7% | 94.8% | 94% | 115% | 95.3% | 90.7% | 109% | 90.3% | 104% | 96.7% | 116% | 87.9% | 83.6% | 88.5% | 93.2% | 80.8% | 127% |
| NS(=O)(=O)c1ccc(-n2ncc3c(N/N=C/c4ccccc4)ncnc32)cc1 | 73.1% | 83.1% | 85.6% | 101% | -18.8% (active) | 76.9% | 29.8% | 76.2% | 62.4% | 116% | 108% | 81% | 104% | 80.4% | 89.7% | 80.6% | 86.7% | 96.8% | 91.7% | 95.3% |
| CCc1nn2c(-c3ccc(Cl)cc3C)c(-c3cc(OC)c(OC)c(OC)c3)nc2s1 | 91.7% | 78.4% | 68% | 73.8% | 85.2% | 93.4% | 95.3% | 92.6% | 103% | 76.7% | 69.8% | 66.8% | 3.79% (active) | 56.8% | 89.7% | 64.1% | 70.3% | 60% | 77.1% | 80.8% |
| CCSc1nc(-c2ccco2)n2nc(-c3ccco3)cc2n1 | 118% | 116% | 116% | 88.1% | 101% | 113% | 101% | 100% | 102% | 121% | 78.1% | 99.4% | 83.2% | 113% | 96.8% | 95.7% | 78.3% | 89.8% | 88.3% | 120% |
| Clc1ccc(C2=NN(c3ccc(Cl)cc3)C(c3cccc(Nc4ccnc5cc(Cl)ccc45)c3)C2)cc1 (stereo not given) | 96.2% | 75.1% | 87.1% | 84.5% | 82.5% | 84.3% | 88.6% | 96.5% | 76.8% | 84.8% | 85.2% | 77.9% | 77.3% | 82.3% | 76.8% | 65.7% | 92.8% | 88.3% | 85.1% | 104% |
| Cc1ccc(N/N=C(/C(=O)c2ccc(Cl)cc2)c2nc(C)cc(=O)[nH]2)cc1 | 102% | 91.7% | 126% | 95.9% | 40.7% | 107% | 90% | 85.3% | 105% | 82.7% | 111% | 111% | 116% | 104% | 103% | 95% | 82.5% | 90.8% | 92.6% | 118% |
